Data: PubChem BioAssay (Tox21)
Results filed as inconclusive are left out. A number with no mark means an inactive call. Calls come from the whole dose curve; as a rule, active = well fitted inhibition curve with a large enough effect in the signal ratio in the repeat runs (not every such curve was filed as active); inconclusive = weak or mixed curves, or effect the other way; inactive = no such curve, though single readings can be large or run the other way; the % refers to the signal ratio.

biological target: Peroxisome proliferator-activated receptor delta (Homo sapiens) (UniProt Q03181); experiment: qHTS assay to identify small molecule antagonists of the peroxisome proliferator-activated receptor delta (PPARd) signaling pathway (AID 743215); conditions: HEK293H PPARd-UAS-bla, beta-lactamase FRET ratio, antagonist, 17 h; series mostly up to 62 µM; ratio activity, negative = inhibition: at the top concentration;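 note: cells stimulated with agonist L165041 at 300 nM final during compound exposure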
Sequence (Q03181 whole entry, looked up): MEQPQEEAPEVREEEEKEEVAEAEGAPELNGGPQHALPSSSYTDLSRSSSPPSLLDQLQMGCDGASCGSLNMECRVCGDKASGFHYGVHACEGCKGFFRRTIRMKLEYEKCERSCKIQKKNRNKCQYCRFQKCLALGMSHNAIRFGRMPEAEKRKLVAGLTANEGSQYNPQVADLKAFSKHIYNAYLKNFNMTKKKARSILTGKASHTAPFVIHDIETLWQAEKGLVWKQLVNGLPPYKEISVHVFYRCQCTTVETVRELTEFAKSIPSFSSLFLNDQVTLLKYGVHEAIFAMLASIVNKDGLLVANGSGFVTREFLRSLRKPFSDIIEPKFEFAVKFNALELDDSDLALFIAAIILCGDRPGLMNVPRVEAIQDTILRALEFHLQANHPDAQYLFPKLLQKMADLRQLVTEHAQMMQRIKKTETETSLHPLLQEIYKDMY
Summary of the method: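 Here, a reporter line (HEK293H, beta-lactamase under a UAS) measures PPARd signaling. Compounds are tested against agonist L165041 at 300 nM final concentration over 17 h at 37 C, with fluorescence read after substrate.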
% is set by controls: 0 for no effect and ±100 for the full control effect.

Compound | ratio activity, negative = inhibition [%]
c1ccccc1 | 1.66
CCCCCN(CCCOC)C(=O)C(CCC(=O)O)NC(=O)c1ccc(Cl)c(Cl)c1 (stereo not drawn) | -4.72
CC(=O)N(CC(O)CO)c1c(I)c(C(=O)NCC(O)CO)c(I)c(C(=O)NCC(O)CO)c1I (stereo not drawn) | 1.39
CC(CC(=O)O)CC(C)(C)C (stereo not drawn) | -8.12
CCC(CO)CO | -5.29
C=CCOc1cc(Cl)ccc1C(=O)NCCN(CC)CC | -7.47
Cc1nc2n(c(=O)c1CCN1CCC(C(=O)c3ccc(F)cc3)CC1)CCS2 | -1.37
CCOC(=O)CC#N | -6.69
CC(=O)OCCCc1ccccc1 | -1.66
CC(C)C(=O)Nc1cccc(C(F)(F)F)c1 | 8.56
Cc1cccc(NC(=S)N(C)C)c1 | -10.5
CCC(C)(CCC(C)C)C(=O)[O-].CCC(C)(CCC(C)C)C(=O)[O-].[Zn+2] (stereo not drawn) | 13.9
CC(C)COC(=O)/C=C/c1ccccc1 | 15.8
O=C(O)c1ccc(OCCN2CCCCC2)cc1 | 20.7
CCCCCCCCCCCCCCCCCCN(C)C | 8.96
Cc1ccc(C(=O)C(=O)O)cc1C | 3.27
CCCCC(CC)CNC(=O)CC(C)OC(=O)CCC(=O)O (stereo not drawn) | -4.65
CC(=O)OC[C@H]1O[C@@H](OC(C)=O)[C@H](OC(C)=O)[C@@H]1OC(C)=O | 0.826
N#CCCOCCOCCC#N | 6.35
Nc1nc(=O)n([C@@H]2O[C@H](CO)[C@@H](O)[C@@H]2F)cc1I | -8.19
CCOC(=O)C(=O)c1csc(NC=O)n1 | 9.74
COc1cc([N+](=O)[O-])ccc1N | -3.5
C/C=C(\C)C(=O)OCC/C=C\CC | 12

biological target: Bile acid receptor (Homo sapiens) (UniProt Q96RI1); experiment: qHTS assay to identify small molecule antagonists of the farnesoid-X-receptor (FXR) signaling pathway (AID 743217); conditions: HEK293T FXR-UAS-bla, beta-lactamase ratio, CDCA-stimulated, 16 h; series mostly up to 62.6 µM; activity change, negative = inhibition: at the top concentration
Sequence (Q96RI1 whole entry, looked up): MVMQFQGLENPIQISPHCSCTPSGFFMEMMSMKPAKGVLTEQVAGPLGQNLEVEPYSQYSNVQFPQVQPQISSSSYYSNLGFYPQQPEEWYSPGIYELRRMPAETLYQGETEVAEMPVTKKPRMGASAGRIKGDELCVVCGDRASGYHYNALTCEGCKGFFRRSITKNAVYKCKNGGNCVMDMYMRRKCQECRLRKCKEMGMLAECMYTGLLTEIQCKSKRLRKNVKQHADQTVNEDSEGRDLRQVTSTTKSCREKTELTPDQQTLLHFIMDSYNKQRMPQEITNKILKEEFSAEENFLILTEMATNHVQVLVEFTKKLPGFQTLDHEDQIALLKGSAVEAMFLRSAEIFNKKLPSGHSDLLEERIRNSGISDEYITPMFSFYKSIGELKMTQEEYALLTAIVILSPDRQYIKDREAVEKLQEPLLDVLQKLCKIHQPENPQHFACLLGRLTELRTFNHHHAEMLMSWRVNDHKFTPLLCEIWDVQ
Summary of the method: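 Test compounds are pin-transferred onto FXR-bla HEK 293T cells, then chenodeoxycholic acid is added at 50 uM final. After 16 h at 37 °C, LiveBLAzer B/G substrate is applied for 2 h at room temperature and fluorescence read.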

Compound | activity change, negative = inhibition [%]
c1ccccc1 | -2.77
CCN(CC)C(=O)C1CN2CCc3cc(OC)c(OC)cc3C2CC1OC(C)=O (stereo not drawn) | 0.33
CC(CC(=O)O)CC(C)(C)C (stereo not drawn) | -2.28
c1ccc(CNc2ncnc3nc[nH]c23)cc1 | -0.563
CC(=O)OC(C)(C)Cc1ccccc1 | 0.7
Cc1nc2n(c(=O)c1CCN1CCC(C(=O)c3ccc(F)cc3)CC1)CCS2 | -9.31
CCOC(=O)CC#N | -1.22
CC(=O)OCCCc1ccccc1 | -3.6
Cc1cccc(NC(=S)N(C)C)c1 | -13.6
CC(C)COC(=O)/C=C/c1ccccc1 | -11.5
O=C(O)/C=C/c1ccccc1 | -0.67
CCCCC(CC)CNC(=O)CC(C)OC(=O)CCC(=O)O (stereo not drawn) | 7.07
CC(=O)OC[C@H]1O[C@@H](OC(C)=O)[C@H](OC(C)=O)[C@@H]1OC(C)=O | 2
N#CCCOCCOCCC#N | 3.04
CCOC(=O)C(=O)c1csc(NC=O)n1 | 9.32
CC(C)=CC(C)(C)C | -8.43
O=C1OC(=O)c2cc(Oc3ccc4c(c3)C(=O)OC4=O)ccc21 | -4.51
CO/N=C(/C(=O)N[C@@H]1C(=O)N2C(C(=O)O)=C(Cn3nnc(C)n3)CS[C@H]12)c1csc(N)n1 | -0.684
COc1cc([N+](=O)[O-])ccc1N | -2.76
C/C=C(\C)C(=O)OCC/C=C\CC | 2.15
